From the supplement of paper PMC10849652
Targets with a hit are over-represented here; the source holds about 7,900 in all. About 0.6% of all pairs of compound and target were hits.

Compound: c1cn2cc(-c3ccc4cn[nH]c4c3)nc(Nc3ccc(N4CCOCC4)cc3)c2n1 [entospletinib]
Assay: log2 fold change, soluble protein after heating vs DMSO (PISA); higher = thermal stabilisation; K562 cells, 10 uM, 30 min; active = over 0.2 and 3.5 SD of the protein, either way, in both replicates (recomputed)
Summary of the method: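 K562 cells at 2×10^6 cells/mL were treated for 30 min with 10 μM compound, and aliquots were heated for 3 min over 48°C-58°C before pooling. Extraction used PBS with 0.5% NP-40 at 4°C, and soluble protein was the supernatant after 21,000xg for 90 min, measured by TMTpro 16plex LC-MS/MS with channel sums equalised. Thermal stability values, relative to control samples and from duplicates, are log2 fold changes.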

Chain of UniProt Q15075 (Q15075 whole entry, looked up): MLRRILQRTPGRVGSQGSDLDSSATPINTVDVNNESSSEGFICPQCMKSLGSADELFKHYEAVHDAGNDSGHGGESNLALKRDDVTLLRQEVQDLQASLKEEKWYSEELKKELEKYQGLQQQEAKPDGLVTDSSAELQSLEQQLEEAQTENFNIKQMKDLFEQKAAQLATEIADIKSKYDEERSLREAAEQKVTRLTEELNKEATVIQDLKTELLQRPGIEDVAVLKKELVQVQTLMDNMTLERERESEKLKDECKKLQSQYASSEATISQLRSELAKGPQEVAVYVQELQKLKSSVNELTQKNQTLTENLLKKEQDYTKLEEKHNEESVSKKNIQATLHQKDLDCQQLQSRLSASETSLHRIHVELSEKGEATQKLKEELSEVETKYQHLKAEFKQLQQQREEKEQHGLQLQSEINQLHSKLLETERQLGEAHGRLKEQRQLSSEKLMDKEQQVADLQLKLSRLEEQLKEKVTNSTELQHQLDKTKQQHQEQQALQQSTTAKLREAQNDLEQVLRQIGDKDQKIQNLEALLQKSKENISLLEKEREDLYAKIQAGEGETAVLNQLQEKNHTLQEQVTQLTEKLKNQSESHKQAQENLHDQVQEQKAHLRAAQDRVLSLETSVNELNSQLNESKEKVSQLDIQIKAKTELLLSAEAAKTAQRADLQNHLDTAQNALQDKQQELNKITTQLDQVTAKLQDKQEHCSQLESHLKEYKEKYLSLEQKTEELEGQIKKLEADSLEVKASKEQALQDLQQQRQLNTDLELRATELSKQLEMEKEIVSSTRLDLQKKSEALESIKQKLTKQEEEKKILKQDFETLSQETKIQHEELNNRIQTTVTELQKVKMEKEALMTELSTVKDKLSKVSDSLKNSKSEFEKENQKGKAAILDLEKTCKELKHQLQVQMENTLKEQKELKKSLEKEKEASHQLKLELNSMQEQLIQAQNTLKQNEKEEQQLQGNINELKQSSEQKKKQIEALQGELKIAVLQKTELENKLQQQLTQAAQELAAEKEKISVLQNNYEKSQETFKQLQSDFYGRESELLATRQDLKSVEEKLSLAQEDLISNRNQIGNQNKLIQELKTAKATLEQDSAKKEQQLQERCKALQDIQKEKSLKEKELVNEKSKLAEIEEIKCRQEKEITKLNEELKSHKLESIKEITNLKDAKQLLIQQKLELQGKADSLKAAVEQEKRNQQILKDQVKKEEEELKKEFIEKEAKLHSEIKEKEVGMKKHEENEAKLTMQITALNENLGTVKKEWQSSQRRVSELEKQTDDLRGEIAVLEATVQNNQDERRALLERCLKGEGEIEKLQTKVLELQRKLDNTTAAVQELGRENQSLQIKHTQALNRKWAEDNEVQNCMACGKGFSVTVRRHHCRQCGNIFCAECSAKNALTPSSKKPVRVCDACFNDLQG
Chain of UniProt Q96GE9 (Q96GE9 whole entry, looked up): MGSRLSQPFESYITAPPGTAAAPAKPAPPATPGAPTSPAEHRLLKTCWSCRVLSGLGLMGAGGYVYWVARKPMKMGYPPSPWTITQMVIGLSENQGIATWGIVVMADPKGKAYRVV
Chain of UniProt O15121 (O15121 whole entry, looked up): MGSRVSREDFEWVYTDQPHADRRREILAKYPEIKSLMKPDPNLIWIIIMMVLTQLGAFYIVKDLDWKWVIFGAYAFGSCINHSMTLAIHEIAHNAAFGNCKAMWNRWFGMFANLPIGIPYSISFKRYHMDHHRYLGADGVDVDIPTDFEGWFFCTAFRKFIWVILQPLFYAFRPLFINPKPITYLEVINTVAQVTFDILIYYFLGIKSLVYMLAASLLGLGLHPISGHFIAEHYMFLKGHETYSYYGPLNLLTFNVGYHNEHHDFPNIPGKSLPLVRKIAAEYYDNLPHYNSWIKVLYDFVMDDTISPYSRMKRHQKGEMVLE
Chain of UniProt Q9NSI2 (Q9NSI2 whole entry, looked up): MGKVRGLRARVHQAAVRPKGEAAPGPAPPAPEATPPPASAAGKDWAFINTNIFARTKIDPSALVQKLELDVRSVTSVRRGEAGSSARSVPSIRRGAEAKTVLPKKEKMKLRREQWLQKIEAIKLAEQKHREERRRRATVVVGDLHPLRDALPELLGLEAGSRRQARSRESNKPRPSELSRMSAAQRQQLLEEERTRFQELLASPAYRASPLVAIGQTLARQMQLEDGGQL
Chain of UniProt P39880 (P39880 whole entry, looked up): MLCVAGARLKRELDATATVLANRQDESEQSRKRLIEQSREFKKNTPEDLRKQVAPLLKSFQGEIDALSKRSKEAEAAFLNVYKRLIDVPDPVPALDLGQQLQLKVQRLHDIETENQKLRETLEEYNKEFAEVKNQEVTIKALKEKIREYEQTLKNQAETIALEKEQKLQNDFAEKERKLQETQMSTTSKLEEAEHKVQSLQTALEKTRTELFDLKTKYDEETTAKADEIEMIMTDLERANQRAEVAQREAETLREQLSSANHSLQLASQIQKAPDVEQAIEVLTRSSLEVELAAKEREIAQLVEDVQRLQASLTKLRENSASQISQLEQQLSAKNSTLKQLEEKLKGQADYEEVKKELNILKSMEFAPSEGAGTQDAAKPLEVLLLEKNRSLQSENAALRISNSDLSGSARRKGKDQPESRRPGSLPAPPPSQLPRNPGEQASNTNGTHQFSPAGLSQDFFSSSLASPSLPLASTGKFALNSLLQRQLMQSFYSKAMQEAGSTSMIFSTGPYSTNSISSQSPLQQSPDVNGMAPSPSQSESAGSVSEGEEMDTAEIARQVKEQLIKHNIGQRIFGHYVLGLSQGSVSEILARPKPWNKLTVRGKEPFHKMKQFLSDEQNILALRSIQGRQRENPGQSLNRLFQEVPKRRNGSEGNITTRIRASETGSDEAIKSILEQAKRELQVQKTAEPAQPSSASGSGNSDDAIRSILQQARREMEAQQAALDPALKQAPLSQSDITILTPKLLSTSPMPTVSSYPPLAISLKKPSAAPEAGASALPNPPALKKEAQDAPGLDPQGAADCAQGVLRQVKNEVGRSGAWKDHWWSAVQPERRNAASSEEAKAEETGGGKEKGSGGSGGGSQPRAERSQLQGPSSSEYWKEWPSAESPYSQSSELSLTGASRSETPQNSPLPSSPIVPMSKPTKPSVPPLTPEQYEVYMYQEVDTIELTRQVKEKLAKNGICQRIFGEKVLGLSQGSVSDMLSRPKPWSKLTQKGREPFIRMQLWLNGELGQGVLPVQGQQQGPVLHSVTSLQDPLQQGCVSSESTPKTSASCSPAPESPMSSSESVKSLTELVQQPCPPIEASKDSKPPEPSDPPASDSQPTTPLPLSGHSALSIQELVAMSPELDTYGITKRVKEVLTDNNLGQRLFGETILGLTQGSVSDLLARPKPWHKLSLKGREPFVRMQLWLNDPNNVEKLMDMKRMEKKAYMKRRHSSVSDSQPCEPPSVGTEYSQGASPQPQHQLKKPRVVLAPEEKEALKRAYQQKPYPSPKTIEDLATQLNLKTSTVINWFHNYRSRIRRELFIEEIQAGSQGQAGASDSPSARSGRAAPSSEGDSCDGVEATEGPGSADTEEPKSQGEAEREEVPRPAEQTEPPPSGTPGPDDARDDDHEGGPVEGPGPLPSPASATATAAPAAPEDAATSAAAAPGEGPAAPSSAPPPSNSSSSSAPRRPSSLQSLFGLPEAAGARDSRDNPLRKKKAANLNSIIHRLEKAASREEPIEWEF
Chain of UniProt Q8N128 (Q8N128 whole entry, looked up): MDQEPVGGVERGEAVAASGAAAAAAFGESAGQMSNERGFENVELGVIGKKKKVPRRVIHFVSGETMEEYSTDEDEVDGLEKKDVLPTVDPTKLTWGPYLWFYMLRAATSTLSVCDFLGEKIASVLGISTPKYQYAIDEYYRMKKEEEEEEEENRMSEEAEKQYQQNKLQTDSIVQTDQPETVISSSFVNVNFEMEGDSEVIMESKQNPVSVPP
Chain of UniProt P98082 (P98082 whole entry, looked up): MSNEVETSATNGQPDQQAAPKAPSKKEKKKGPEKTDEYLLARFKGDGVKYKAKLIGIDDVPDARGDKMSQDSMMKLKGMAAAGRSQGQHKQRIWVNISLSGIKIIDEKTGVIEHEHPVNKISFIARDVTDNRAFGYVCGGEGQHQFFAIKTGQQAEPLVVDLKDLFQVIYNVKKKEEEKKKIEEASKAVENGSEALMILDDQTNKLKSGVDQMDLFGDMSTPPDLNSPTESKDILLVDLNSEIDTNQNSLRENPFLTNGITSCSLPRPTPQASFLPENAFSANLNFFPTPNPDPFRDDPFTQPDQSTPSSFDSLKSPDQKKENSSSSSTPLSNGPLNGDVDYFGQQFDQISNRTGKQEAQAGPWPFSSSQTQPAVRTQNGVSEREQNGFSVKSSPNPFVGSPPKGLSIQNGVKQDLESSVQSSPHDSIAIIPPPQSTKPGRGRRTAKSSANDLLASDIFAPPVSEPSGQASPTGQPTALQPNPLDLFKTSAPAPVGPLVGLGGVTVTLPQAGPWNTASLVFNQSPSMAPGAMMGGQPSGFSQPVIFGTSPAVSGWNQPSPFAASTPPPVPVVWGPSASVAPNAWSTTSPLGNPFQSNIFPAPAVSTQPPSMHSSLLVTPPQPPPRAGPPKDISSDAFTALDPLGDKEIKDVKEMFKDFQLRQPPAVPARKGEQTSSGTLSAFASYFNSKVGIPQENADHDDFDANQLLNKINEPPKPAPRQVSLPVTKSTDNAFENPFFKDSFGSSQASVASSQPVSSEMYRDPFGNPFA
Chain of UniProt Q96DA6 (Q96DA6 whole entry, looked up): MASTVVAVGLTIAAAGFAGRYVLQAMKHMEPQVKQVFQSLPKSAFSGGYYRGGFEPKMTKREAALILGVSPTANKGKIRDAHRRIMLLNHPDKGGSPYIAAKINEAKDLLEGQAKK
Chain of UniProt Q8NBI2 (Q8NBI2 whole entry, looked up): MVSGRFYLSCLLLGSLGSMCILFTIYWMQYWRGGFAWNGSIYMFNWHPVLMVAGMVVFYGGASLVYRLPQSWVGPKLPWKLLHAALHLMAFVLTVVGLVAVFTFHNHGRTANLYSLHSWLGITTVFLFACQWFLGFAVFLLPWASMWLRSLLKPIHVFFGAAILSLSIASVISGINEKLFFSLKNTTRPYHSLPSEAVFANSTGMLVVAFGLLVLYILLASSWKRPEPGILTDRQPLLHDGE

log2 fold change, inactive:
DCTPP1 (UniProt Q9H773) -0.008
CYB561A3 isoform 2 (UniProt Q8NBI2) 0.315
ELF1 (UniProt P32519) -0.082
DBNL isoform 3 (UniProt Q9UJU6) -0.087
FAM177A1 isoform 2 (UniProt Q8N128) 0.05
FAM83D (UniProt Q9H4H8) 0.028
DCAF10 (UniProt Q5QP82) 0.307
EED, A0A5F9ZI63 0.037
CTU1 (UniProt Q7Z7A3) 0.006
FAM207A (UniProt Q9NSI2) 0.013
DLK1 (UniProt P80370) 0.076
EIF4G3 isoform 3 (UniProt O43432) 0.118
DNAJC1 (UniProt Q96KC8) 0.015
FAF2 (UniProt Q96CS3) -0.015
DMAC1 (UniProt Q96GE9) 0.073
DAG1 (UniProt Q14118) 0.003
DAB2 (UniProt P98082) 0.043
DHX36 (UniProt Q9H2U1) 0.016
DYNC1LI2 (UniProt O43237) -0.005
ELOC (UniProt Q15369) 0.028
FAM241A (UniProt Q8N8J7) -0.008
DIP2A (UniProt Q14689) -0.128
CUX1 isoform 3 (UniProt P39880) 0.016
DHRS1 (UniProt Q96LJ7) -0.613
DYRK1A isoform 2 (UniProt Q13627) 0.003
ERLIN2 (UniProt O94905) -0.062
ESS2 (UniProt Q96DF8) 0.118
DCAF13 (UniProt Q9NV06) 0.061
EDRF1 (UniProt Q3B7T1) -0.036
ELOVL1 (UniProt Q9BW60) -0.007
DEGS1 (UniProt O15121) -0.03
EBNA1BP2 (UniProt Q99848) 0.031
DHPS (UniProt P49366) -0.003
DNAJC19 (UniProt Q96DA6) 0.026
EEA1 (UniProt Q15075) -0.005
